Compound activity deposited in PubChem by National Center for Advancing Translational Sciences (NCATS).
Cruzain inh noDet: cruzain (T. cruzi) inhibition without detergent; P25779; purified cruzain, Z-FR-AMC fluorescence, no detergent; Potency, µM, without a hit: max response, negative = inhibition, usual class: inhibitors; 200,000 tested, 2.3% active; AID 1476;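 note: plate controls were enzyme without inhibitor for no effect and buffer without enzyme for full effect; nearly all actives have a fitted effect of over 40% in size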
Target sequence (P25779 123-467 limits assumed): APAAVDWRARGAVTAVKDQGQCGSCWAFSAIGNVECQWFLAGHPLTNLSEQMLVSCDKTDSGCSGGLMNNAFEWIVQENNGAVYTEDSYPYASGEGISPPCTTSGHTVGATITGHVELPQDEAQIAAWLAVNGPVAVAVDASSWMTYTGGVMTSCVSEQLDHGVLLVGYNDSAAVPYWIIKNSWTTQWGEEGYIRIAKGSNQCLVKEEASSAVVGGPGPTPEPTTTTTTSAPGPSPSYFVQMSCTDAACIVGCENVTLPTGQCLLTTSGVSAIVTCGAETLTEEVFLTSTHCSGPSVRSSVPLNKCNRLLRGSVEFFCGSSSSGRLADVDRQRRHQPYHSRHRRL
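Detergent-free condition (0.00005% Triton X-100) in acetate buffer pH 5.5 with DTT. 1.5 nM enzyme and compound were pre-mixed 15 min, then 2 uM Z-FR-AMC substrate added; reaction progress from fluorescence change between first and third reads (60 s).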
Cruzain inh Det: inhibitors of Trypanosoma cruzi cruzain with detergent. P25779. Potency, µM, for the others: max response, negative = inhibition, usual class: inhibitors. purified cruzain, Z-FR-AMC fluorescence, 0.01% Triton. 200,000 tested, 0.43% active;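 note: plate controls were neutral wells for no effect and buffer without enzyme for full effect; nearly all actives have a fitted effect of over 40% in size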
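Z-FR-AMC hydrolysis (2 uM substrate) by cruzain (1.5 nM) monitored kinetically at ex 360/em 450 nm after 15 min room-temperature compound exposure; 0.01% Triton X-100, pH 5.5, 5 mM DTT.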
Active calls of the source: *; ? = inconclusive. An excerpt weighted towards active compounds, which were near 2.4% of everything screened. Calls come from the whole dose curve; as a rule, active = well fitted curve in the direction sought with a large enough effect; inconclusive = small, poorly fitted or top-dose-only effect, or another doubt; inactive = no such curve, though single readings can be large; an effect the other way counts as inactive or inconclusive. Potency is the fitted concentration of half-maximal effect.

SMILES	Cruzain inh noDet	Cruzain inh Det
COc1ccccc1-c1nnc(SCC(=O)c2ccc(Cl)cc2)n1-c1ccccc1	25µM*	-4%
Cc1nc(/N=C(\N)NC(=O)c2ccccc2)nc2ccccc12	3%	-11%
CC1CCc2c(sc(NC(=O)COc3ccccc3C(C)(C)C)c2C#N)C1 (stereo unspecified)	-8%	-1%
COc1ccc(C)cc1NC(=O)C(NS(=O)(=O)c1cccs1)c1ccccc1 (stereo unspecified)	-25%	-2%
O=C(CCCN1C(=O)/C(=C/c2ccccc2Cl)SC1=S)Nc1ccccn1	?	-7%
Cc1ccc(S(=O)(=O)c2nc(-c3ccco3)oc2SCC(=O)c2ccc(Cl)cc2)cc1	?	-8%
CC(=O)Nc1ccc(OC(=O)c2cc3cc(Br)ccc3oc2=O)cc1	0%	0%
N#Cc1ccc(C23CC4(C2)[C@H](CN(Cc2ccc(-c5ccccc5)cc2)[C@@H]4c2ccccc2)C3c2ccccc2)cc1 (stereo partly specified)	13µM*	-4%
COc1ccc(C(=O)NC(=S)N2CCCCC2)cc1[N+](=O)[O-]	-5%	0%
Cc1cc(C)cc(NC(=O)c2cccc(C(=O)Nc3cc(C)cc(C)c3)c2)c1	-4%	0%
CSc1ccc(C2c3[nH]c4ccccc4c3CCN2C(=O)CCC2CCCC2)cc1 (stereo unspecified)	10µM*	2%
COc1ccc2cc(C(=O)CCC(=O)O)ccc2c1	15%	-4%
COc1ccccc1-c1nnc(C2CCN(C(=O)c3cccc(C)c3)CC2)o1	-1%	-2%
COc1ccc(C(=O)Nc2cc(Cl)ccc2Cl)c(OC)n1	-17%	1%
CCc1ccccc1N(C)C(=O)c1cc2c(=O)oc3ccccc3c2s1	14%	0%
Cc1cccc(C(=O)O/N=C(\N)c2ccc(Br)cc2)c1	3%	0%
CCc1ccc(NS(=O)(=O)c2ccc3[nH]cc(C(=O)NCc4ccc(C)cc4)c(=O)c3c2)cc1	?	-5%
O=C(Cn1cc(SCc2ccccc2Cl)c2ccccc21)N1CCCCCC1	?	-8%
CCOC(=O)c1c(NC(=O)c2cnn3c2NC(c2cccc(OC)c2)CC3C(F)(F)F)sc2c1CCCC2 (stereo unspecified)	3.2µM*	-1%
COc1cccc(/C=C/C(=O)OCC(=O)Nc2ccccc2Sc2ccccc2)c1	-27%	-5%
O=C(NC(=S)Nc1cccc([N+](=O)[O-])c1)c1ccco1	-1%	-1%
O=C(CCN1Cc2ccccc2C1)c1ccc2c(c1)OCCO2	?	-25%
CCOC(=O)C1=C(O)C(=O)N(c2ccc(S(N)(=O)=O)cc2)C1c1ccc(OC)cc1 (stereo unspecified)	-1%	1%
CC(C)c1ccc(N2C(=O)CS(=O)(=O)C23C(=O)N(Cc2cccc(F)c2)c2ccccc23)cc1 (stereo unspecified)	2.5µM*	-3%
Cc1sc(NC(=O)CSc2nnc(COc3ccc(Cl)cc3)n2C)c(C#N)c1C	25µM*	1%
SMILES	Cruzain inh noDet	Cruzain inh Det
COc1cc2c(cc1NC(=S)NC(=O)/C=C/c1ccco1)oc1ccccc12	13µM*	-5%
O=C(Nc1ccc(NC(=O)c2cccs2)cc1)c1ccc(Br)o1	25µM*	5%
CC(=O)c1ccc(NC(=O)c2cccc(NC(=O)N3CCSc4ncccc43)c2)cc1	-18%	-7%
Cc1ccc(Cn2ccc(NC(=O)c3cc(-c4ccc(Br)cc4)on3)n2)cc1	4µM*	3%
CCCCN(c1ccccc1)S(=O)(=O)c1cc2c3c(c1)C(C)C(=O)N3CCC2 (stereo unspecified)	?	-8%
Cc1ccc(-c2csc(NC(=O)CCCc3cccs3)n2)cc1	7.9µM*	0%
Cc1ccc(/C=C/C(=O)NC2CCCCCCC2)o1	20µM*	22µM*
CS(=O)(=O)c1ccc2nc(NC(=O)Nc3cccc(Cl)c3)sc2c1	?	-2%
O=C(NNC(=O)c1ccccc1Br)c1cccc(Cl)c1	-4%	3%
CCc1ccccc1N(C)S(=O)(=O)c1ccc2c(c1)C(C)(C)C(=O)N2C	25%	-6%
COC(=O)c1ccc(NC(=O)CSc2nnc(COc3c(C)cccc3C)o2)cc1	25µM*	5%
COc1ccc(Br)cc1/C=N/NC(=O)CNC(=O)/C=C/c1ccccc1	?	-4%
CCc1ccc(OCC(=O)N/N=C/c2cc([N+](=O)[O-])ccc2N2CCCCCC2)cc1	?	-4%
CCn1c2ccccc2c2cc(NC(=O)Cc3ccc(S(=O)(=O)N4CCOCC4)s3)ccc21	16µM*	-2%
Oc1ccc(Cl)cc1C=Nc1cnc2ccccc2c1	-9%	3%
O=C(Oc1ccc(S(=O)(=O)F)cc1F)c1ccccc1Cl	8%	0%
Cc1ccc(C(=O)COC(=O)CNC(=O)C(c2ccccc2)c2ccccc2)cc1[N+](=O)[O-]	-25%	-27%
